Assay results published in PubChem BioAssay (Tox21).
Results filed as inconclusive are left out. Active and inactive are the calls of the source. The call rests on the fitted dose curve; in most records, active means well fitted activation curve with a large enough effect in the signal ratio in the repeat runs (not every such curve was filed as active); inconclusive means weak or mixed curves; inactive means flat fitted curve, though single readings scatter; the % refers to the signal ratio.
On the % scale 0 is the no-effect control and ±100 the full control effect; potency means the concentration at half of the fitted maximal effect.

Assay: qHTS assay to identify small molecule agonists of H2AX (AID 1224845)
Conditions: CHO-K1 phospho-H2AX Ser139 HTRF, 3 h; series mostly up to 154 µM; activation (H2AX phosphorylation): at the top concentration
Excerpt: National Center for Advancing Translational Sciences [NCATS]
NIH Chemical Genomics Center [NCGC]
U.S. Environmental Protection Agency [EPA]
National Institutes of Environmental Health Sciences [NIEHS]
National Toxicology Program [NTP]
U.S. Food and Drug Administration [FDA]
HTRF phospho-H2AX (Ser139) assay (Cisbio Bioassays, US) enables the quantitative detection of the histone variant H2AX when phosphorylated on serine 139. When double-stranded DNA breaks, either by ionizing radiation or endogenous physiological processes, H2AX becomes phosphorylated at Ser139. This phospho-Ser139 serves as a sensitive biomarker for the detection of such breaks, localizing the site of DNA repair. So, HTRF phospho-H2AX Ser139 is a pertinent assay to study genome stability, the cell cycle, DNA repair, and it serves as a biomarker for cancer, and to understand aging. Wild type CHO-K1 cells were used to identify the inducers of Phospho-H2AX Ser 139 from the Tox21 10K compound collections.
Tox21 Assay Protocol Summary:
The CHO-K1 cells suspended in culture medium containing 10% FBS were dispensed at 1000 cells/ 3 ul/well in 1536-well white wall/solid bottom plates (Greiner Bio-One North America, NC) using a Multidrop Combi (Thermo Fisher Scientific Inc., Waltham, MA). After the assay plates were incubated at 37C overnight, 23 nl of compounds at 15 concentrations (from 5-48 columns) or positive control (from 1 to 4 columns) were transferred to the assay plates using a Pintool station (Wako, San Diego, CA) into each well resulting in a final DMSO concentration of 0.76%. After 3hr incubation at 37C, 1 uL/well Supplemented Lysis buffer (diluted 100 fold blocking reagent in lysis buffer) (HTRF Phospho-H2A.X (S139) Assay kit from Cisbio US Inc., Bedford, MA) was added using a Flying Reagent Dispenser (FRD) (Aurora Discovery, CA). After 10sec spin at 1000 rpm in a plate centrifuge, the assay plates were incubated at room temperature for 30 min. Then followed by the addition of 1 uL/well detection buffer (containing a mixture of two antibodies, one labeled with cryptate, Anti pH2AX (S139)-K and another labeled with d2, Anti H2AX-d2) using FRD. After incubation at room temperature for 24 hr, the time resolved fluorescence at excitation 320 nm and emissions at 665 nm and 620 nm was measured using an Envision plate reader (PerkinElmer, Waltham, MA).
With `CC(C)CCCCCCOC(=O)c1ccc(C(=O)OCCCCCCC(C)C)c(C(=O)OCCCCCCC(C)C)c1` the “activation (H2AX phosphorylation)” value was 0.603% (inactive).
For `CC(=O)c1ccc2c(c1)[C@H](NC(=O)c1ccc(F)cc1)[C@@H](O)C(C)(C)O2`, the “activation (H2AX phosphorylation)” value was -0.51% (inactive).
In the case of `NCc1ccccc1`, the “activation (H2AX phosphorylation)” value is reported as -3.04% (inactive).
For `O=S1(=O)N=C(O)c2ccccc21`, the “activation (H2AX phosphorylation)” value was -0.577% [at 70.9 µM] (inactive).
For `CCOc1ccc2[nH]cc(C(=O)NCc3ccccc3)c(=O)c2n1`, the “activation (H2AX phosphorylation)” value was -3.58% (inactive).
With `CC(=O)OC/C=C/c1ccccc1` the “activation (H2AX phosphorylation)” value was 0.617% (inactive).
In the case of `CC(=O)N(CC(=O)N(C)C)c1ccccc1`, the “activation (H2AX phosphorylation)” value is reported as 1.39% [at 70.9 µM] (inactive).
With `Oc1ccc(Sc2ccc(O)cc2)cc1` the Potency was 83.9 µM (active).
In the case of `O=c1c2ccccc2nnn1CCl`, the “activation (H2AX phosphorylation)” value is reported as 2.6% (inactive).
In the case of `NC1CCN(c2nc3c(cc2F)c(=O)c(C(=O)O)cn3-c2ccc(F)cc2F)C1` (stereo not given), the “activation (H2AX phosphorylation)” value is reported as 1.15% [at 70.9 µM] (inactive).
In the case of `CN1CCC(=C2c3ccccc3C=Cc3ccccc32)CC1`, the “activation (H2AX phosphorylation)” value is reported as -0.1% [at 70.9 µM] (inactive).
In the case of `c1ccc(OCc2ccc(CCCN3CCOCC3)cc2)cc1`, the “activation (H2AX phosphorylation)” value is reported as -4.16% [at 70.9 µM] (inactive).
For `Cc1ccc(C(N)=O)cc1N`, the “activation (H2AX phosphorylation)” value was -0.821% (inactive).
With `CCCCC(CC)(CO)CO` the “activation (H2AX phosphorylation)” value was -2.91% (inactive).
With `CCc1nn(C2CCCCC2)c2cc(C3(C#N)CCC(C(=O)O)CC3)ccc12` (stereo not given) the “activation (H2AX phosphorylation)” value was 2.71% (inactive).
In the case of `C1=Cc2ccccc2C1`, the “activation (H2AX phosphorylation)” value is reported as -1.79% (inactive).
In the case of `CC1=CCC(C(C)C)C=C1` (stereo not given), the “activation (H2AX phosphorylation)” value is reported as -0.224% (inactive).
With `CC(C)NCC(O)c1cc(O)cc(O)c1` (stereo not given) the “activation (H2AX phosphorylation)” value was 0.0285% [at 70.9 µM] (inactive).
For `Nc1cnn([C@@H]2O[C@H](CO)[C@@H](O)[C@H]2O)c(=O)n1`, the “activation (H2AX phosphorylation)” value was 0.426% (inactive).
In the case of `C[C@@H](C1=C(CCN(C)C)Cc2ccccc21)c1ccccn1`, the “activation (H2AX phosphorylation)” value is reported as -1.53% [at 70.9 µM] (inactive).
In the case of `c1ccc(-c2nc[nH]c2-c2ccccc2)cc1`, the “activation (H2AX phosphorylation)” value is reported as 0.217% [at 70.9 µM] (inactive).
With `C1CCC2OC2C1` (stereo not given) the “activation (H2AX phosphorylation)” value was -0.886% (inactive).
For `Oc1ccc(O)c2c(O)cccc12`, the “activation (H2AX phosphorylation)” value was -1.62% (inactive).
In the case of `COc1ccc2[nH]c(S(=O)Cc3ncc(C)c(OC)c3C)nc2n1` (stereo not given), the “activation (H2AX phosphorylation)” value is reported as 0.79% [at 70.9 µM] (inactive).
In the case of `CC(=O)NCCCS(=O)(=O)O`, the “activation (H2AX phosphorylation)” value is reported as 0.213% [at 70.9 µM] (inactive).
In the case of `S=C(S)NCCNC(=S)S`, the “activation (H2AX phosphorylation)” value is reported as 4.62% (inactive).
With `CCN(CC)CCNC(C(=O)OCCC(C)C)c1ccccc1` (stereo not given) the “activation (H2AX phosphorylation)” value was -4.22% [at 70.9 µM] (inactive).
With `Cc1ccc(C)o1` the “activation (H2AX phosphorylation)” value was -0.153% (inactive).
With `CCN1CCC[C@H]1CNC(=O)c1c(OC)ccc(Br)c1OC` the “activation (H2AX phosphorylation)” value was 0.684% [at 70.9 µM] (inactive).
In the case of `Cc1ccccc1N=Nc1ccc(N=Nc2c(O)ccc3ccccc23)c(C)c1`, the “activation (H2AX phosphorylation)” value is reported as -0.0684% [at 70.9 µM] (inactive).
With `CC(=O)O[C@@H]1C(=O)O[C@@H]2[C@H]1OC(=O)[C@@H]2OC(C)=O` the “activation (H2AX phosphorylation)” value was 4.75% [at 70.9 µM] (inactive).
For `O=C(c1ccccc1)c1ccc2n1CCC2C(=O)O` (stereo not given), the “activation (H2AX phosphorylation)” value was -1.81% [at 70.9 µM] (inactive).
In the case of `C=CC(=O)OCCOC(=O)CCC(=O)O`, the “activation (H2AX phosphorylation)” value is reported as 2.22% (inactive).
For `N[C@H]1C(O)O[C@H](CO)[C@H](O)[C@@H]1O` (stereo not given in full), the “activation (H2AX phosphorylation)” value was 0.981% (inactive).
For `CCC(=O)OC(C)(C)C1CC=C(C)CC1` (stereo not given), the “activation (H2AX phosphorylation)” value was -2.63% (inactive).
With `Cc1ccc(O)c([C@H](CCN(C(C)C)C(C)C)c2ccccc2)c1` the “activation (H2AX phosphorylation)” value was -1.14% [at 70.9 µM] (inactive).
For `O=S1(=O)c2cccc3cccc(c23)N1CCCN1CCN(c2ccc(F)cc2)CC1`, the “activation (H2AX phosphorylation)” value was 0.864% [at 70.9 µM] (inactive).
For `CCOC(=O)CC(=O)c1cc(F)c(Cl)nc1Cl`, the “activation (H2AX phosphorylation)” value was 3.83% (inactive).
In the case of `CC(C)CC=O`, the “activation (H2AX phosphorylation)” value is reported as 2.68% (inactive).
With `CN1CCC(=C2c3ccccc3CCc3sccc32)CC1` the “activation (H2AX phosphorylation)” value was -2.3% [at 70.9 µM] (inactive).
